The record followed here is the OligoGym collection.
Further: reference of the scale not given here.

One assay addresses TRIM48. Kind of assay: pooled miR-30 sensor sort-seq; sequence = guide strand. Conditions: shRNA.
Consider ATGTCGTTCTTAACACACCCAA, for which the sensor-assay potency score (higher = more potent) was -1.03.

AACATCTTCTTTGTCTCCCTGT: the sensor-assay potency score (higher = more potent) was 0.214.

With TTTCTCTGCTGTATTGTCTTTA, the sensor-assay potency score (higher = more potent) was -0.0647.

TTAACAGCTTCTCCCAGTGTTC displayed a sensor-assay potency score (higher = more potent) of -1.29.

Consider TGTCGTTCTTAACACACCCAAG, for which the sensor-assay potency score (higher = more potent) was -1.51.

For TTCTCTGCTGTATTGTCTTTAT, the sensor-assay potency score (higher = more potent) is -1.43.

TGCTGTATTGTCTTTATGCATT registered a sensor-assay potency score (higher = more potent) of -1.57.

For the sequence TTCTTTAACAGCTTCTCCCAGT, the sensor-assay potency score (higher = more potent) was -0.186.

As for TTCTCTGATTTTCACAAGCTTT, the sensor-assay potency score (higher = more potent) is -1.29.

TTCTCAAATCTCCACATCGGAA came in with a sensor-assay potency score (higher = more potent) of -1.49.

As to AAACCGAACCTATTTGTCCTGT, the sensor-assay potency score (higher = more potent) turned out to be 0.0588.

In the case of TTTCTTTAACAGCTTCTCCCAG, the sensor-assay potency score (higher = more potent) is -0.688.

A further assay deals with TRIM50. Described as above. Conditions: shRNA.
AAAACTTTCCGGAAGAGCCTTT came in with a sensor-assay potency score (higher = more potent) of -0.209.

Turning to TCCAACTTGAGAGGCTCCGGGG, the sensor-assay potency score (higher = more potent) was -1.47.

Take TTCAGCTTGCCCTTACGGCTGG: the sensor-assay potency score (higher = more potent) is -0.338.

With TGCTGTAGTCGAAGCGCTCAGG, the sensor-assay potency score (higher = more potent) is -1.06.

TTCCGGATGAACTTGTGGTGGT: the sensor-assay potency score (higher = more potent) was -0.035.

On to TTGTGGTGGTCCTCATTGCCGA, for which the sensor-assay potency score (higher = more potent) was -1.14.

Sequence TCATAGTGCAGGTAGAGCCCGA registered a sensor-assay potency score (higher = more potent) of -0.353.

On to TTGGGCAGGGAGCTGCTGCCGT, for which the sensor-assay potency score (higher = more potent) is -1.11.

As to TAGTCGAAGCGCTCAGGCTGGC, the sensor-assay potency score (higher = more potent) was -0.915.

TTCGCCCTGCTCATAGTGCAGG gave a sensor-assay potency score (higher = more potent) of -1.35.

As to TGAACTTGTGGTGGTCCTCATT, the sensor-assay potency score (higher = more potent) was -1.36.

As to TGGAACTTCCGGATGAACTTGT, the sensor-assay potency score (higher = more potent) was -0.0502.

For a further assay, the target named is TRIM54. The assay is described as above. Conditions: shRNA.
TTGGAGAACATCTCCAGGCAGA came in with a sensor-assay potency score (higher = more potent) of -0.654.

The sequence TGGTTTGGAGAACATCTCCAGG showed a sensor-assay potency score (higher = more potent) of -1.46.

In the case of TAACAACTGCTTCTGCCTCCGG, the sensor-assay potency score (higher = more potent) was -0.255.

Sequence TAGTCTGGCACACCTCCTCCAT yielded a sensor-assay potency score (higher = more potent) of -1.55.

Sequence TTTAACAACTGCTTCTGCCTCC returned a sensor-assay potency score (higher = more potent) of 0.72.

The sequence TCCATCTGTGTGATCACTGCTT came in with a sensor-assay potency score (higher = more potent) of -0.164.

In turn, TCGCTGAGCTCACTCTTCTGGC showed a sensor-assay potency score (higher = more potent) of -0.97.

In turn, TTATTGATCAGCTCCTTGGCCT returned a sensor-assay potency score (higher = more potent) of -0.188.

In turn, TTGCCTGCCACCAGCATCGCGA gave a sensor-assay potency score (higher = more potent) of -1.1.

For TTGTCCTCGATAGTCTGGCACA, the sensor-assay potency score (higher = more potent) is -1.37.

AACAACTGCTTCTGCCTCCGGC returned a sensor-assay potency score (higher = more potent) of -0.512.

Regarding TTTGGAGAACATCTCCAGGCAG, the sensor-assay potency score (higher = more potent) is -0.659.
